Drawing on PubChem BioAssay (NCI), this text covers growth for eight compounds.

Common to all, as to assay: NCI-60 one-dose screen, 48 h (100 = growth as untreated, 0 = no growth, -100 = all killed)
One assay concerns NCI-H23 lung. The note with it: 10 µM unless noted.
The test system of the next assay is NCI-H226 lung. The conditions noted are these: 10 µM unless noted.
Another assay concerns NCI-H322M lung. The conditions noted are these: 10 µM unless noted.
A further assay concerns HOP-62 NSCLC. The note with it: 10 µM unless noted.
A further assay relates to NCI-H460 lung. The conditions noted are these: 10 µM unless noted.
The next assay has as its system A549/ATCC NSCLC. The note with it: 10 µM unless noted.
The subject of a further assay is 786-0 renal. The conditions noted are these: 10 µM unless noted.
For the next assay, the system named is COLO 205 colon. The note with it: 10 µM unless noted.
The subject of the next assay is DU-145 prostate. The conditions noted are these: 10 µM unless noted.
Another assay has as its system K-562 leukemia. The note with it: 10 µM unless noted.
The test system of the next assay is MALME-3M melanoma. The note with it: 10 µM unless noted.
The next assay has as its system MDA-MB-231 breast. The conditions noted are these: 10 µM unless noted.
The test system of a further assay is RXF 393 renal. The note with it: 10 µM unless noted.
The next assay deals with SF-268 CNS. The conditions noted are these: 10 µM unless noted.
In a further assay the test system is SF-295 CNS. The note with it: 10 µM unless noted.
Another assay has as its system SF-539 CNS. The conditions noted are these: 10 µM unless noted.
For another assay, the system named is UACC-257 melanoma. The note with it: 10 µM unless noted.
The subject of another assay is M14 melanoma. The conditions noted are these: 10 µM unless noted.
Another assay concerns NCI-H522 lung. The note with it: 10 µM unless noted.
Another assay has as its system HOP-92 NSCLC. The conditions noted are these: 10 µM.

Compounds without any hit were thinned out: in the full panel of roughly 83,000, 20% have a hit.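 Values shown are percent growth following 48 h exposure of cells in 96-well plates to a single concentration of compound; below 10 was considered active.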 A number with no mark means an inactive call. Calls of active or inactive are those of the source.

Take `O=C1C(c2ccccc2)=C(N2CCc3ccccc32)OC1(Cl)Cl`: the growth in the assay with NCI-H23 lung was 60.1%; in the assay with NCI-H226 lung it was 89.2%; with NCI-H322M lung, 86.3%; in the assay on HOP-62 NSCLC it was 98.1%; in the assay with NCI-H460 lung it was 88.2%; in the assay with A549/ATCC NSCLC it was 85%. Further, the growth in the assay on 786-0 renal was 60.1%; with COLO 205 colon it was -8.41% (active); with DU-145 prostate it was 69.4%; in the assay with K-562 leukemia it was 8.28% (active); in the assay with MALME-3M melanoma it was -27.3% (active); in the assay on MDA-MB-231 breast it was 82%. The growth in the assay on RXF 393 renal is 33.3%; in the assay on SF-268 CNS it was 83.1%; in the assay on SF-295 CNS, 83.6%; in the assay with SF-539 CNS, 75.8%; with UACC-257 melanoma it was 91.4%; in the assay with M14 melanoma, 62.2%.
With `Nc1nc(-c2cccc([N+](=O)[O-])c2)c(N=Nc2cccc([N+](=O)[O-])c2)s1`, the growth is -25.6% (active) with NCI-H23 lung; 14.9% in the assay on NCI-H226 lung; 64.6% in the assay on NCI-H322M lung; 16.5% in the assay on HOP-62 NSCLC; 4.2% (active) with NCI-H460 lung; -12% (active) in the assay with NCI-H522 lung. Moreover, the growth in the assay on 786-0 renal was -70.4% (active); with COLO 205 colon, 106%; in the assay with DU-145 prostate it was 56.7%; in the assay with K-562 leukemia it was 81.9%; in the assay with MALME-3M melanoma it was 52.4%; in the assay on MDA-MB-231 breast, 19.5%. For the same compound, the growth in the assay on RXF 393 renal was -64.5% (active); with SF-268 CNS it was 14.7%; in the assay with SF-295 CNS, 1.91% (active); with SF-539 CNS it was -26.4% (active); with UACC-257 melanoma, 88.6%; with M14 melanoma, 14.9%.
Take `NC(=O)c1cccc(C#CCNC[C@H]2C[C@@H](n3ccc4c(Cl)ncnc43)[C@H](O)[C@@H]2O)c1`: the growth with NCI-H23 lung was 99%; in the assay on NCI-H226 lung it was 99.1%; with NCI-H322M lung, 94.2%; in the assay with HOP-62 NSCLC, 106%; with NCI-H460 lung it was 113%; with NCI-H522 lung, 97.3%. Further, the growth is 101% in the assay with 786-0 renal; 116% with COLO 205 colon; 108% in the assay with DU-145 prostate; 111% with K-562 leukemia; 101% in the assay on MDA-MB-231 breast; 107% in the assay on RXF 393 renal. Besides, the growth is 102% in the assay with SF-268 CNS; 105% in the assay with SF-295 CNS; 98.9% in the assay with SF-539 CNS; 98.2% with UACC-257 melanoma; 104% in the assay with M14 melanoma.
On to `CS(=O)(=O)c1ccc(-n2cc(/C=N/O)c(-c3ccccc3)n2)cc1`, for which the growth in the assay with NCI-H226 lung is 77.1%; in the assay with NCI-H322M lung, 81.7%; in the assay on HOP-62 NSCLC, 89.5%; in the assay with NCI-H460 lung it was 93.9%; in the assay with HOP-92 NSCLC, 87.9%; with NCI-H522 lung it was 70.3%. For the same compound, the growth with A549/ATCC NSCLC is 77.2%; in the assay with 786-0 renal, 79.1%; in the assay on COLO 205 colon it was 101%; with DU-145 prostate, 83.9%; in the assay with K-562 leukemia it was 64.5%; in the assay on MALME-3M melanoma it was 97.2%. For the same compound, the growth with MDA-MB-231 breast was 72.4%; with RXF 393 renal, 78.6%; in the assay on SF-268 CNS, 70.9%; with SF-295 CNS it was 87.3%; in the assay with SF-539 CNS, 71.1%; in the assay with UACC-257 melanoma, 90.1%.
On to `Cn1cc(-c2cc(N)n3nc(-c4cn(C)c5ccccc45)cc3n2)c2ccccc21`, for which the growth with NCI-H226 lung is 113%; in the assay with NCI-H322M lung, 98.5%; with HOP-62 NSCLC, 108%; in the assay on NCI-H460 lung it was 93.3%; in the assay on HOP-92 NSCLC it was 88.8%; with NCI-H522 lung, 109%. Moreover, the growth in the assay on A549/ATCC NSCLC was 75.8%; in the assay on 786-0 renal it was 63.7%; in the assay with COLO 205 colon it was 123%; in the assay with DU-145 prostate it was 88.1%; in the assay on K-562 leukemia it was 7.81% (active); with MALME-3M melanoma, 84%. The growth in the assay on MDA-MB-231 breast is 76.4%; in the assay on RXF 393 renal, 95.6%; with SF-268 CNS, 100%; with SF-295 CNS, 95.9%; in the assay on SF-539 CNS, 84.1%; in the assay on UACC-257 melanoma, 107%. Moreover, the growth in the assay with M14 melanoma was 32.1%.
As to `C=CCOc1cccc(/C=C2\SC(=S)N(C3CC(=O)N(c4ccc(Br)cc4)C3=O)C2=O)c1` (centres undefined), the growth in the assay on NCI-H226 lung is 101%; in the assay with NCI-H322M lung, 102%; in the assay with HOP-62 NSCLC, 100%; with NCI-H460 lung, 104%; in the assay on HOP-92 NSCLC, 107%; with A549/ATCC NSCLC, 105%. Besides, the growth with 786-0 renal is 104%; in the assay with COLO 205 colon, 126%; in the assay on DU-145 prostate, 109%; in the assay on K-562 leukemia, 88.1%; in the assay with MALME-3M melanoma it was 100%; in the assay on MDA-MB-231 breast, 96.3%. Besides, the growth with RXF 393 renal was 132%; in the assay with SF-268 CNS, 103%; in the assay on SF-295 CNS, 97.8%; in the assay on SF-539 CNS it was 101%; in the assay on UACC-257 melanoma, 108%; in the assay with M14 melanoma, 106%.
For the compound `Cc1cc(C(NC(=O)CCCCCNc2cccc3c2C(=O)N(C2CCC(=O)NC2=O)C3=O)c2ccc3c(c2)OC(F)(F)O3)c(O)c2ncccc12` (centres undefined), the growth in the assay on NCI-H226 lung was 72.8%; in the assay with NCI-H322M lung it was 71.1%; in the assay on HOP-62 NSCLC it was 51.1%; in the assay with NCI-H460 lung it was 14.7%; with HOP-92 NSCLC, 4.13% (active); with NCI-H522 lung, 72.1%. The growth is 79.2% with 786-0 renal; 111% in the assay on COLO 205 colon; 51.9% with DU-145 prostate; 30.2% in the assay on K-562 leukemia; 84.5% in the assay on MALME-3M melanoma; 55.2% in the assay with MDA-MB-231 breast. The growth in the assay on RXF 393 renal is 86.4%; with SF-268 CNS, 47.8%; in the assay on SF-295 CNS it was 48.2%; with SF-539 CNS it was 56.3%; with UACC-257 melanoma, 98.5%; with M14 melanoma, 70.2%.
Regarding `COC(=O)c1ccc(NC2=C/C(=N/S(=O)(=O)c3ccc(C(=O)O)cc3)c3ccccc3C2=O)cc1`, the growth in the assay on NCI-H226 lung is 32.7%; in the assay with NCI-H322M lung, 107%; with HOP-62 NSCLC it was 88.2%; in the assay with NCI-H460 lung, 96.3%; in the assay on HOP-92 NSCLC, 23.3%; in the assay on NCI-H522 lung, 81.7%. Further, the growth in the assay on 786-0 renal is 9.38% (active); in the assay on COLO 205 colon, 115%; in the assay with DU-145 prostate it was 7.85% (active); in the assay with K-562 leukemia it was 0.527% (active); in the assay with MALME-3M melanoma, -89.3% (active); with MDA-MB-231 breast, -21.6% (active). The growth is -14.6% (active) in the assay on RXF 393 renal; 37.7% with SF-268 CNS; 91.5% in the assay on SF-295 CNS; -83.1% (active) with SF-539 CNS; -6.94% (active) in the assay with UACC-257 melanoma; 67.4% with M14 melanoma.
